How the values were obtained:
Assay in all cases: DAPPL (digital affinity profiling via proximity ligation, sequencing); 10 mM Tris-HCl pH 7.5, 50 mM NaCl, 1 mM DTT, 4% glycerol, room temperature, 30 min; GST-TFs on glutathione beads, 16-mer random dsDNA library, 0.1% formaldehyde crosslink after washing; high values mean tight binding
Conditions in all cases: protein: recombinant; tags: N-terminal GST; dsDNA, one strand shown
[1] = molecular target: T1, FEV (Homo sapiens, UniProt Q99581 1-238)
T1 sequence: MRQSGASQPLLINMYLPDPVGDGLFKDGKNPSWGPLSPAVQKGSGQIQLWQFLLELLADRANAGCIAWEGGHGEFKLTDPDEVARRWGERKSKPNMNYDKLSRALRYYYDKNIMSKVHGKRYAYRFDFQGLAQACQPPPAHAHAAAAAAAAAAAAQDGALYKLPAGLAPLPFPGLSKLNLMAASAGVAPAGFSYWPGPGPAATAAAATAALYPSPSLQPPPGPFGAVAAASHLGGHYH
Outline: (§1)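 Yeast served to express human transcription factors as GST fusions, which were then captured on glutathione beads and labelled with DNA barcodes. Pooled with a tag-only sample, they were incubated with 200 nmole of a 16-mer random double-stranded DNA library for 30 min at room temperature in Tris/NaCl/DTT/glycerol buffer, washed, crosslinked with 0.1% formaldehyde, ligated by proximity, amplified by PCR and sequenced. Dividing each hexamer's read frequency for a factor by its frequency for the tag-only sample gives the binding signal.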

[2] = molecular target: ETV5 (Homo sapiens, UniProt P41161 1-510)
Outline: as §1

[3] = molecular target: T2, SPIC (Homo sapiens, UniProt Q8N5J4 1-248)
T2 sequence: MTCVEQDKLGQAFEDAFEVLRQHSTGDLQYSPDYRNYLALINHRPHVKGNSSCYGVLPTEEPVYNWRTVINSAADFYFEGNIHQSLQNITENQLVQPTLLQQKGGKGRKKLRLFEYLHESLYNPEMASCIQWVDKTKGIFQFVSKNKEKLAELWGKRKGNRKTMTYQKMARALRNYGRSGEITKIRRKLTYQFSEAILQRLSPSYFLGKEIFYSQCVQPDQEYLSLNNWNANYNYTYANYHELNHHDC
Outline: as §1

[4] = molecular target: ELF4 (Homo sapiens, UniProt Q99607 1-663)
Outline: as §1

[5] = molecular target: T3, ELK4 (Homo sapiens, UniProt P28324-2 1-405)
T3 sequence: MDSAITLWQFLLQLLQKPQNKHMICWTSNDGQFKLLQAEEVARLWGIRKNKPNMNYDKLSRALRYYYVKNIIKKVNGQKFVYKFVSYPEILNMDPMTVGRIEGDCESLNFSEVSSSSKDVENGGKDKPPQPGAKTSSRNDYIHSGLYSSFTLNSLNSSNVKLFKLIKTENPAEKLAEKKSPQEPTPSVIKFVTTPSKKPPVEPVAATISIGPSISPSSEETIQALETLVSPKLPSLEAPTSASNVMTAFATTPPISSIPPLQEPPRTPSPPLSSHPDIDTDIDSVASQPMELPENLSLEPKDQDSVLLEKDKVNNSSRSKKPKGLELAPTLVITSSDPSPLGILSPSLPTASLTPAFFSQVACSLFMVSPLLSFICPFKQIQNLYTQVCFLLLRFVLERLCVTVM
Outline: as §1

[6] = molecular target: T4, ETV2 (Homo sapiens, UniProt O00321 1-342)
T4 sequence: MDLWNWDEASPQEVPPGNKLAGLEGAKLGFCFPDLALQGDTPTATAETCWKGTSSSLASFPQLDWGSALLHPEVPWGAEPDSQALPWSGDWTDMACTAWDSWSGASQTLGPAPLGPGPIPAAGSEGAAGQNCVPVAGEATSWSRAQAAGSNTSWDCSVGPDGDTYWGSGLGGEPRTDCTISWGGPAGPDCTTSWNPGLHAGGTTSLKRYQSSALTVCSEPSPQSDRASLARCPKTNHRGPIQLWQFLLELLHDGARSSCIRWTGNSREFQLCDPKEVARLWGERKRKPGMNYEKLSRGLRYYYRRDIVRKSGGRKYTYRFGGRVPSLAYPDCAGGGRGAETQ
Outline: as §1

[7] = molecular target: T5, ELF3 (Homo sapiens, UniProt P78545 1-371)
T5 sequence: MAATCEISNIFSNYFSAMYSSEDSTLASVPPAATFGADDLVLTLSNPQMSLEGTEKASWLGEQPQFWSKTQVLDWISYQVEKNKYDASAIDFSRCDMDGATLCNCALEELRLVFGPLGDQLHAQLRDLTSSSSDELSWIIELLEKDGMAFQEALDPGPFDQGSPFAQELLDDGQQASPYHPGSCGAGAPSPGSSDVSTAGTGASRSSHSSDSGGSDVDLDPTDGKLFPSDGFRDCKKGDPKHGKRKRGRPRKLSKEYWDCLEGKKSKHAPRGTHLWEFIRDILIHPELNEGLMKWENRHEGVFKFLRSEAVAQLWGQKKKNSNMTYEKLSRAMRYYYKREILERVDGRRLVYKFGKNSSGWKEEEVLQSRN
Outline: as §1

[8] = molecular target: ETV1 (Homo sapiens, UniProt P50549 1-477)
Outline: as §1

[9] = molecular target: T6, ERF (Homo sapiens, UniProt P50548 1-548)
T6 sequence: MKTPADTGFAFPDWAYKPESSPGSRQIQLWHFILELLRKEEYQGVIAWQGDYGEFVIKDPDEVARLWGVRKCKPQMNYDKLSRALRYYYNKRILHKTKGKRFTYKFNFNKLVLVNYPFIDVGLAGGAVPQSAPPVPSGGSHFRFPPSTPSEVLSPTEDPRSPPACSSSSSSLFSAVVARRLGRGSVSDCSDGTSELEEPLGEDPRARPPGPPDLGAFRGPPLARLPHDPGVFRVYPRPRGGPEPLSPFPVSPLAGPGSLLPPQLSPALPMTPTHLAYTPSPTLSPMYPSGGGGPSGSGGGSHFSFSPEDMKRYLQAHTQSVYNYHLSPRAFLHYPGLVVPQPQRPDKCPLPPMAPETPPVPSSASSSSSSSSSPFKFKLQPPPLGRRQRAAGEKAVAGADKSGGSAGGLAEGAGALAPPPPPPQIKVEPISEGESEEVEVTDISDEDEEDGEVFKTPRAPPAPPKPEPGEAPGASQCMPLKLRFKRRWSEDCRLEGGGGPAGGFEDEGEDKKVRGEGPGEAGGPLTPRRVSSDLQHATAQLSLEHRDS
Outline: as §1

[10] = molecular target: T7, ETV3L (Homo sapiens, UniProt Q6ZN32 1-361)
T7 sequence: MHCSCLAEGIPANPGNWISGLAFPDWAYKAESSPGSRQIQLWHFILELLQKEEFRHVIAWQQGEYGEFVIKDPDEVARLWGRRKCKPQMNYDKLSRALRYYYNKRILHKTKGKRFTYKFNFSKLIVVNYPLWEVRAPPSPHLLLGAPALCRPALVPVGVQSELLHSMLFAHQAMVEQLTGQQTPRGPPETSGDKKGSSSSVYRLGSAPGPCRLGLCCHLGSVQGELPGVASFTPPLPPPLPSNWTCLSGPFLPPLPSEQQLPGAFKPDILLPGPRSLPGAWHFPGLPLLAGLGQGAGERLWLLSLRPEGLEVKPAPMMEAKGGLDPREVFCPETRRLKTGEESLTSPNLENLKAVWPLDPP
Outline: as §1

[11] = molecular target: T8, ETS2 (Homo sapiens, UniProt P15036 1-469)
T8 sequence: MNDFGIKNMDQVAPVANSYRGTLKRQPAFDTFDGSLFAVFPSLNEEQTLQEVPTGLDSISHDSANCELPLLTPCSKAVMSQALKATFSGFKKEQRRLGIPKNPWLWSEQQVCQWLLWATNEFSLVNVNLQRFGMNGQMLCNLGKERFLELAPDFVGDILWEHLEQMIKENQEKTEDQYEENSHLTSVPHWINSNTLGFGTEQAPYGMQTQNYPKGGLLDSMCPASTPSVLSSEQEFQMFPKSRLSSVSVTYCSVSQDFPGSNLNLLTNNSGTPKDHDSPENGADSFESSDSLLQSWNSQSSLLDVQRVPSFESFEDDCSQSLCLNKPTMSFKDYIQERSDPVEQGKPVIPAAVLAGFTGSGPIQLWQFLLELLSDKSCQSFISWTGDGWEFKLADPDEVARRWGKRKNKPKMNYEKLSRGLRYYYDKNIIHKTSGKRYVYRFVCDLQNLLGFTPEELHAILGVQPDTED
Outline: as §1

[12] = molecular target: T9, SPDEF (Homo sapiens, UniProt O95238 1-335)
T9 sequence: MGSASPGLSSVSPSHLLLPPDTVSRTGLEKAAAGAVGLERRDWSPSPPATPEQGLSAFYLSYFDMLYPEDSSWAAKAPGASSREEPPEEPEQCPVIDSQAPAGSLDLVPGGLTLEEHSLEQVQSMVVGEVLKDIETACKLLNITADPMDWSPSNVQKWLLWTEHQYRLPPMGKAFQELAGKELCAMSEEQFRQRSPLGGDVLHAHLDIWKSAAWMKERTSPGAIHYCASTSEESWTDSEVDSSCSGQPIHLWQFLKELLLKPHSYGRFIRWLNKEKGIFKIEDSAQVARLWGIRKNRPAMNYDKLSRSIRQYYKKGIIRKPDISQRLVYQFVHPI
Outline: as §1

[13] = molecular target: T10, ETV7 (Homo sapiens, UniProt Q9Y603 1-341)
T10 sequence: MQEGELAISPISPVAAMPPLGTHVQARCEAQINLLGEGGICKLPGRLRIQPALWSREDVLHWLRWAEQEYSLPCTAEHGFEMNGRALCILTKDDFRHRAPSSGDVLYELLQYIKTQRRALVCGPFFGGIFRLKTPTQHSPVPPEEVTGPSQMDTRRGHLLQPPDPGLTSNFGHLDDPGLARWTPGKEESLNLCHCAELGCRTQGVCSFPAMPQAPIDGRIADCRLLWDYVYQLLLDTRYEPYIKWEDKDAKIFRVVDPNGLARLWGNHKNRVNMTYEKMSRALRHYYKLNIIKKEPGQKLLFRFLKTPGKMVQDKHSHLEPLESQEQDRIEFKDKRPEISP
Outline: as §1

[14] = molecular target: T11, ETV3 (Homo sapiens, UniProt P41162-2 1-143)
T11 sequence: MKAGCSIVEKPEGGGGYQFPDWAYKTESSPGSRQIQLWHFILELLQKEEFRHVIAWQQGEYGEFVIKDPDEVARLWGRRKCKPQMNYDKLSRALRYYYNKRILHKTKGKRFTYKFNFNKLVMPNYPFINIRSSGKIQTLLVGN
Outline: as §1

[15] = molecular target: ETV6 (Homo sapiens, UniProt P41212 1-452)
Outline: as §1

[16] = molecular target: T12, ELF5 (Homo sapiens, UniProt Q9UKW6-2 1-255)
T12 sequence: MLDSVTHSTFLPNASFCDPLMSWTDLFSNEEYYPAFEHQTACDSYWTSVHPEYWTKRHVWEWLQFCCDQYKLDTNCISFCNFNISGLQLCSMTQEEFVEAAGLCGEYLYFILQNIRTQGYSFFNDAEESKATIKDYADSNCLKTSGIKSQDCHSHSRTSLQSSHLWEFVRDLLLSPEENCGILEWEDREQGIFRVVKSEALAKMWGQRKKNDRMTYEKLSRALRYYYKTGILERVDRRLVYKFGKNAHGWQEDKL
Outline: as §1

ELF4, sequence (Q99607 whole entry): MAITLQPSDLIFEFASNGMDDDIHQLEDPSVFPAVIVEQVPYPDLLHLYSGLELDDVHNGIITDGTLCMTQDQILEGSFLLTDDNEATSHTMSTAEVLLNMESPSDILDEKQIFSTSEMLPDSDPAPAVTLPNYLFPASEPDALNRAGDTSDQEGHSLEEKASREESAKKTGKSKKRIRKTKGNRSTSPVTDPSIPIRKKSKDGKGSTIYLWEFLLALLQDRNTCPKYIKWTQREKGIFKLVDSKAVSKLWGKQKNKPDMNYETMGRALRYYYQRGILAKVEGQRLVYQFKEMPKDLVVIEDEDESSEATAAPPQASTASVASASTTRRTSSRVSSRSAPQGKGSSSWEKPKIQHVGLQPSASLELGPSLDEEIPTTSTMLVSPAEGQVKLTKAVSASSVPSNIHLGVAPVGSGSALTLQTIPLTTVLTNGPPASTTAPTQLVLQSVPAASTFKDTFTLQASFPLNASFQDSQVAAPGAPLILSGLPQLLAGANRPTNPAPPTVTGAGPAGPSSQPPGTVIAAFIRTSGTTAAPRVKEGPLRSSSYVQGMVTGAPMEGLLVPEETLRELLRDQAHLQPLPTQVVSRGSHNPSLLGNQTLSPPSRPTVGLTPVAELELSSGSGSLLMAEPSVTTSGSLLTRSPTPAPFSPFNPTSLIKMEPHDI
ETV6, sequence (P41212 whole entry): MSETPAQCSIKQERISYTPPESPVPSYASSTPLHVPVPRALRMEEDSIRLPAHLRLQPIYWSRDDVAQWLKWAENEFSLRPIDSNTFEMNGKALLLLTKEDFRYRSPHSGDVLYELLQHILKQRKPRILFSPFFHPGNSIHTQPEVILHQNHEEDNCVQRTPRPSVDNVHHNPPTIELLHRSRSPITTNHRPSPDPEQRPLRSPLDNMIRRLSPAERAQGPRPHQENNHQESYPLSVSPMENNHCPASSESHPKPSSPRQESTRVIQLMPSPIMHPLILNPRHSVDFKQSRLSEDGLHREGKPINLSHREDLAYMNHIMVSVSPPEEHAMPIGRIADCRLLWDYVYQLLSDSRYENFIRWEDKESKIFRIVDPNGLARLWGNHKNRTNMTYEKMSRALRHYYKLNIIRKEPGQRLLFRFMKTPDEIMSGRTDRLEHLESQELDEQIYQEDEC
ETV5, sequence (P41161 whole entry): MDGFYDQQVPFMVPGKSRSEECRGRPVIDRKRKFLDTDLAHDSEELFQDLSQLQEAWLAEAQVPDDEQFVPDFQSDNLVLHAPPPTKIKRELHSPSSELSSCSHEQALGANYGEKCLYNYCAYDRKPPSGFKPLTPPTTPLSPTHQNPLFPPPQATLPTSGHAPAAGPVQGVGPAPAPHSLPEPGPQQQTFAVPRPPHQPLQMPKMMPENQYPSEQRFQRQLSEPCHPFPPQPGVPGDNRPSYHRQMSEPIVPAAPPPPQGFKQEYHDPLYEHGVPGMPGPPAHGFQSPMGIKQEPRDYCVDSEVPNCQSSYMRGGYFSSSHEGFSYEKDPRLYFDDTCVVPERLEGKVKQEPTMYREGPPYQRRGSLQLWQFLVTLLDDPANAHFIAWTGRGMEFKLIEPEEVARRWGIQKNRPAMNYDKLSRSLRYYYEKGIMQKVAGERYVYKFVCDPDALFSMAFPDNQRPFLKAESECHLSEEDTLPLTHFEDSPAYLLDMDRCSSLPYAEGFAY
ETV1, sequence (P50549 whole entry): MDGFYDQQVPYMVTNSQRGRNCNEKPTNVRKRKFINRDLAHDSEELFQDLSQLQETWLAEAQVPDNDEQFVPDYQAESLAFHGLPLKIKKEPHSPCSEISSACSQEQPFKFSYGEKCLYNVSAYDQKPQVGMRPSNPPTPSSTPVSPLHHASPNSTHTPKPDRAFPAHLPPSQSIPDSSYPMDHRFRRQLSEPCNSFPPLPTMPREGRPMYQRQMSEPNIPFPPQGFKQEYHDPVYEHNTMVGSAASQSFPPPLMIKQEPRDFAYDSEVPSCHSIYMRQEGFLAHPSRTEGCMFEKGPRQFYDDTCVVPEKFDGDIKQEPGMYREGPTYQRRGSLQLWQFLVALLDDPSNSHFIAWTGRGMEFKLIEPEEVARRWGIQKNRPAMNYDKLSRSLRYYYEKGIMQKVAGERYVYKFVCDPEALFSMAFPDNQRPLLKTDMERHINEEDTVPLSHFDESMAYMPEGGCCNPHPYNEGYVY

| Sequence | binding signal [1] | binding signal [2] | binding signal [3] | binding signal [4] | binding signal [5] | binding signal [6] | binding signal [7] | binding signal [8] | binding signal [9] | binding signal [10] | binding signal [11] | binding signal [12] | binding signal [13] | binding signal [14] | binding signal [15] | binding signal [16] |
| --- | --- | --- | --- | --- | --- | --- | --- | --- | --- | --- | --- | --- | --- | --- | --- | --- |
| GCTTGG | 1.03 fold enrichment (6-mer frequency, TF over GST control) | 1.02 fold enrichment (6-mer frequency, TF over GST control) | 1.03 fold enrichment (6-mer frequency, TF over GST control) | 1.07 fold enrichment (6-mer frequency, TF over GST control) | 1.11 fold enrichment (6-mer frequency, TF over GST control) | 1.07 fold enrichment (6-mer frequency, TF over GST control) | 1.14 fold enrichment (6-mer frequency, TF over GST control) | 1.22 fold enrichment (6-mer frequency, TF over GST control) | 1.18 fold enrichment (6-mer frequency, TF over GST control) | 1.01 fold enrichment (6-mer frequency, TF over GST control) | 1.14 fold enrichment (6-mer frequency, TF over GST control) | 1.08 fold enrichment (6-mer frequency, TF over GST control) | 1.13 fold enrichment (6-mer frequency, TF over GST control) | 1.02 fold enrichment (6-mer frequency, TF over GST control) | 1.13 fold enrichment (6-mer frequency, TF over GST control) |  |
| GTCCCG | 1.24 fold enrichment (6-mer frequency, TF over GST control) | 1.19 fold enrichment (6-mer frequency, TF over GST control) | 1.23 fold enrichment (6-mer frequency, TF over GST control) | 1.17 fold enrichment (6-mer frequency, TF over GST control) | 1.23 fold enrichment (6-mer frequency, TF over GST control) | 1.06 fold enrichment (6-mer frequency, TF over GST control) | 1.26 fold enrichment (6-mer frequency, TF over GST control) | 1.27 fold enrichment (6-mer frequency, TF over GST control) | 1.22 fold enrichment (6-mer frequency, TF over GST control) | 1.3 fold enrichment (6-mer frequency, TF over GST control) | 1.22 fold enrichment (6-mer frequency, TF over GST control) | 1.34 fold enrichment (6-mer frequency, TF over GST control) | 1.19 fold enrichment (6-mer frequency, TF over GST control) | 1.32 fold enrichment (6-mer frequency, TF over GST control) | 1.13 fold enrichment (6-mer frequency, TF over GST control) | 1.23 fold enrichment (6-mer frequency, TF over GST control) |
| CACACG | 1.14 fold enrichment (6-mer frequency, TF over GST control) | 1.11 fold enrichment (6-mer frequency, TF over GST control) | 1.15 fold enrichment (6-mer frequency, TF over GST control) | 1.18 fold enrichment (6-mer frequency, TF over GST control) | 1.17 fold enrichment (6-mer frequency, TF over GST control) | 1.24 fold enrichment (6-mer frequency, TF over GST control) | 1.07 fold enrichment (6-mer frequency, TF over GST control) | 1.16 fold enrichment (6-mer frequency, TF over GST control) | 1.12 fold enrichment (6-mer frequency, TF over GST control) | 1.21 fold enrichment (6-mer frequency, TF over GST control) | 1.12 fold enrichment (6-mer frequency, TF over GST control) | 1.16 fold enrichment (6-mer frequency, TF over GST control) |  | 1.1 fold enrichment (6-mer frequency, TF over GST control) | 1.18 fold enrichment (6-mer frequency, TF over GST control) | 1.04 fold enrichment (6-mer frequency, TF over GST control) |

Reference: publication PMC7862700, “An all-to-all approach to the identification of sequence-specific readers for epigenetic DNA modifications on cytosine”
